Assay results taken from PubChem BioAssay AID1159580 (chemical genetic matrix, 2015).
In all, about 5,500 compounds went through this assay and about 2,000 (36%) were called active. About 18% were inconclusive and are not listed. Rule as the data show it: active = normalized growth mostly below about 0.91 (no sharp cut-off); inconclusive = no clear call, values can overlap the other calls; inactive = mostly above about 0.92. This is one part of the list.

Test: chemical genetic growth profiling, strain panel (AID 1159580);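 also: tested at 20 µM; growth read once vehicle control cultures reached saturation at 30 °C; 1 = growth at the plate median or of vehicle wells; lower values mean less growth of the strain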
Conditions: S. cerevisiae deletion strains, growth OD

Measured: normalized growth

CC(=O)NNC(=O)N1Cc2ccccc2Oc2ccc(Cl)cc21
inactive: locus YAL013W, strain DEP1, stronger effect = lower value 1.04 | locus YAL040C, strain CLN3, stronger effect = lower value 1 | locus YCL061C, strain MRC1 (second series), stronger effect = lower value 1.02 | locus YDR150W, strain NUM1, stronger effect = lower value 1.02 | locus YDR363W, strain ESC2, stronger effect = lower value 1.03 | locus YER002W, strain NOP16, stronger effect = lower value 1 | locus YMR307W, strain GAS1, stronger effect = lower value 0.997 | locus YNL153C, strain GIM3, stronger effect = lower value 1.02 | locus YNL175C, strain NOP13, stronger effect = lower value 0.989 | locus YNL197C, strain WHI3, stronger effect = lower value 1.01 | locus YNL224C, strain SQS1, stronger effect = lower value 0.984 | locus YNL322C, strain KRE1, stronger effect = lower value 1.03 | locus YOR083W, strain WHI5 (second series), stronger effect = lower value 1.01 | locus YPL055C, strain LGE1, stronger effect = lower value 1.04 | locus YPL241C, strain CIN2, stronger effect = lower value 1
